Source: PubChem (National Center for Advancing Translational Sciences (NCATS))
An excerpt weighted towards active compounds, which were near 17% of everything screened.
TDP1 cell CPT: growth inhibition of DT40 Tdp1-/-;hTDP1 cells with camptothecin (screen for TDP1 inhibitors). 420,000 tested, 12% active. Potency, µM (titrated, usually from 46.2 µM), without a hit: at the top dose activity change, negative = growth inhibition, actives largely listed as inhibitors. chicken DT40 Tdp1-/-;hTDP1 cells + 20 nM CPT, ATP luminescence, 48 h. AID 686979; further: on the % scale 0 is the no-effect control and ±100 the full control effect; nearly all actives have a fitted effect of over 55% in size
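Chicken DT40 Tdp1-/- cells complemented with human TDP1, 400 cells/well, exposed to compounds plus 20 nM camptothecin for at least 48 h at 37 C; viability read as ATP content by CellTiter-Glo luminescence.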
ClpP mod: qHTS Assay for Activators of ClpP. ATP-dependent Clp protease proteolytic subunit (Bacillus subtilis (strain 168)), P80244. purified B. subtilis ClpP, FRET peptide cleavage, 20 min. Potency, µM (titrated, usually from 57.5 µM), for the others: at the highest dose activity change, negative = active. 340,000 tested, 1.9% active; active means well fitted falling curve with a large enough effect; inconclusive means small, poorly fitted or top-dose-only effect; inactive means no such curve, though single readings can be large or run the other way; further: the source files actives as falling curves though it sought activators and does not explain the sign; nearly all actives have a fitted effect of over 65% in size
Target sequence (P80244 whole entry, looked up): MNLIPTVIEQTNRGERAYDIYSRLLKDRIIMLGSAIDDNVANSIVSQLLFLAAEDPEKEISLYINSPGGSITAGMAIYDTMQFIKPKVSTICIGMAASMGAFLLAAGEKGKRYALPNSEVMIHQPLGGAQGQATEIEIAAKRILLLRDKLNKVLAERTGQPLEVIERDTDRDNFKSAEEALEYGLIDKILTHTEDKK
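Buffer: 100 mM Tris/HCl pH8, 100 mM KCl, 0.05% low protease BSA, 2.5% glycerol, 0.01% Tween-20. ClpP 10 microg/mL final; 20 min RT; delta FRET normalized to ADEP and DMSO controls.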
TDP1 cell noCPT: qHTS for Inhibitors of human tyrosyl-DNA phosphodiesterase 1 (TDP1): qHTS in cells in absence of CPT; DT40 Tdp1-/- hTDP1 cells, no CPT, ATP luminescence, 48 h; Potency, µM (series often up to 46.2 µM), for the others: top-dose activity change, negative = growth inhibition, most hits filed as inhibitors; 420,000 tested, 15% active; further: on the % scale 0 is the no-effect control and ±100 the full control effect; nearly all actives have a fitted effect of over 55% in size
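Readout: luminescence from CellTiter-Glo after 30 min in the dark at RT. Cells: DT40 Tdp1-/- with stable hTDP1, 400/well. Exposure: compounds alone, ≥48 hr, 37 °C.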
TDP1 block: inhibitors of human tyrosyl-DNA phosphodiesterase TDP1. Q9NUW8. recombinant TDP1, AlphaScreen DNA substrate cleavage. Potency, µM (series often up to 130 µM), for the others: at the top dose activity change, negative = inhibition, usual class: inhibitors. 350,000 tested, 0.28% active. AID 485290; further: on the % scale 0 is the no-effect control and ±100 the full control effect; nearly all actives have a fitted effect of over 40% in size
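E. coli-derived human Tdp1, 1 nM final. Cpd preinc 15 min RT; substrate 15 nM final, 5 min RT; AS bead mix 10 ug/ml final, 10 min RT. Signal loss = tyrosine-FITC cleavage. No-enzyme wells = max signal.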
Numbers without * were called inactive; ? = inconclusive; . = no result given; ! = a repeat was not active; [ ] = another dose, or the depositor's remark. Unless noted, the call rests on the fitted dose curve; in most records, active means well fitted curve in the direction sought with a large enough effect; inconclusive means small, poorly fitted or top-dose-only effect, or another doubt; inactive means no such curve, though single readings can be large; an effect the other way counts as inactive or inconclusive. Potency means the concentration at half of the fitted maximal effect.

SMILES	TDP1 cell CPT	ClpP mod	TDP1 cell noCPT	TDP1 block
O=C(CN1CCN(C(=O)c2ccc(-c3nc4ccccc4s3)o2)CC1)Nc1ccc(F)cc1	?	2.5%	25.9µM*	4.6%
O=C(Nc1ccccc1)N1CC2(CCN(C(=O)c3cc(C(F)(F)F)cc(C(F)(F)F)c3)CC2)C1	15.4%	.	-24.3%	.
Cc1cccc(NC(=O)CN2CCOCC2)c1C	13.1%	-2.1%	-0.4%	.
Cc1ccccc1NC(=O)C(=O)Nc1ccccc1C	-28.3%	.	-4.0%	2.5%
COCC(C)Nc1ncnc2c1cnn2-c1cccc(Cl)c1 (stereo not drawn)	?	-12.9%	?	-2.6%
CSc1ncccc1C(=O)OCC(=O)c1[nH]c(C)c(C(C)=O)c1C	18.4µM*	-1.2%	?	-13.2%
COc1cc(C)ccc1OCc1cc(C(=O)N2CCC(c3ccc(F)cc3)C2)no1 (stereo not drawn)	?	2.5%	2.31µM*	2.2%
O=C(Nc1ccc(F)c(Cl)c1)c1ccc2sc([C@H]3C[C@H](O)[C@@H](CO)O3)nc2c1	18.4µM*	-0.6%	20.6µM*	.
O=C(N/N=C/c1ccccc1)c1cccc2ccccc12	?	.	1.3µM*	.
COc1cc(/C=C/C(=O)OC(C)C(=O)c2ccccc2)cc(OC)c1OC (stereo not drawn)	20.6µM*	-5.5%	14.6µM*	-0.4%
O=C(C1CCN(C2CCN(CC3CC=CCC3)CC2)CC1)N1CCOCC1 (stereo not drawn)	-0.6%	-1.4%	7.6%	-3.0%
COc1ccc(C(C(=O)NC2CCCCC2)N(C(=O)CCl)c2ccc(OC)cc2)cc1 (stereo not drawn)	1.84µM*	-1.8%	1.46µM*	3.5%
CC(C)CC(N)c1csc(Nc2cnccn2)n1 (stereo not drawn)	13µM*	-2.0%	9.2µM*	.
CCOC(=O)c1c(N=CN(C)C)c2cc([N+](=O)[O-])cnc2n1C	?	.	-28.6%	5.6%
CCOC(=O)c1cnc2cc(C(F)(F)F)ccc2c1Nc1ccc(F)cc1F	?	-0.4%	?	4.5%
CC(=O)c1cc(NC(=O)c2ccc([N+](=O)[O-])cc2)c(=O)oc1C	?	.	23.1µM*	-5.5%
COc1cc(C(=O)NCCc2csc(-c3ccc(Cl)cc3)n2)cc(OC)c1OC	?	-11.3%	20.6µM*	1.8%
Cc1cccc(C(=O)Nc2sc3c(c2C(=O)NC(C)C)CCCC3)c1	?	-3.1%	14.6µM*	-9.3%[12.3 µM]
CC(C(=O)O)n1cc(C#N)c(=O)[nH]c1=O (stereo not drawn)	-15.4%	.	-8.4%	.
COCCCNC(=O)c1ccccc1N(Cc1ccccc1)S(=O)(=O)c1ccc(OC)cc1	?	-1.8%	20.6µM*	.
Cc1ccc(CN2CCOc3ccc(CN4CCN(CCO)CC4)cc3C2)s1	10.4%	.	-14.5%	.
Cc1cc(C)c(Cn2c3ccccc3c3cnn(CC(=O)NCCN4CCOCC4)c(=O)c32)c(C)c1	?	-19.4%	?	8.6%
O=C(NCC1(N2CCCCC2)CCCC1)c1cnn(-c2nccc(-c3cccs3)n2)c1C1CC1	6.8%[9.04 µM]	.	0.8%	.
O=c1c(-c2ccco2)nc2ccccc2n1C(c1ccccn1)c1nc2ccccc2[nH]1 (stereo not drawn)	?	4.3%	?	.
O=C(Nc1nc2c(s1)CCCC2)c1ccc(Br)s1	16.4µM*	-2.6%	29.1µM*	0.0%
SMILES	TDP1 cell CPT	ClpP mod	TDP1 cell noCPT	TDP1 block
COc1ccccc1[C@]1(C)ON(c2ccccc2C(F)(F)F)C1=O	25.9µM*	-1.2%	?	-15.6%
COc1ccc(C)cc1NC(=O)c1sc2ncn(CC(=O)N3CCCCC3)c(=O)c2c1C	-28.1%	0.4%	-10.4%	5.9%
Cn1ccsc1=NC(=O)c1ccc(S(C)(=O)=O)cc1	-15.5%	.	-21.6%	.
COc1ccc2c(c1)OCC(Cc1ccc(OC)c(OC)c1)C2=O (stereo not drawn)	?	.	13µM*	-4.0%[56.1 µM]
NC1CCN(c2c(F)cc3c(=O)c(C(=O)O)cn(C4CC4)c3c2Cl)C1 (stereo not drawn)	7.31µM*	-10.5%	6.51µM*	0.0%
CCOC(CN=c1nc(N(C)C)ss1)OCC	0.581µM*	-0.8%	0.731µM*	.
CCOc1ccc(Nc2nc(C)c(NC(=O)c3ccc(C)cc3)c(Nc3ccc(OCC)cc3)n2)cc1	1.3µM*	-23.5%	2.59µM*	5.0%
COc1oc(C(=O)NC2CCCCC2)c(-c2ccc(Cl)cc2)c1S(=O)(=O)c1ccccc1	?	-0.7%	20.6µM*	.
Cc1ccc(-c2cc(-c3ccccc3)nc(Cl)n2)cc1	-13.8%	28.2µM*	?	.
CCN(C(=O)c1cc2c(s1)-c1ccccc1OC2)c1cccc(C(F)(F)F)c1	18.4µM*	3.5%	18.4µM*	-1.0%
Cc1cccc(NC(=O)CCC(=O)OCC(=O)c2ccc(Oc3ccc([N+](=O)[O-])cc3)cc2)c1	20.6µM*	.	?	2.7%
Cc1cc(N/C=C(\C#N)S(=O)(=O)c2ccccc2Cl)nc(C)n1	2.7%	0.2%	-21.7%	2.7%
O=C(O)CSc1nnc(-c2cc3ccccc3o2)n1-c1ccccc1	-1.1%	22.4µM*	6.4%	8.2%
COc1ccc(F)cc1-c1cc(C(=O)NC2CCCCC2)[nH]n1	-9.0%	-1.2%	-11.4%	.
COc1ccc(-n2c(O)c(/C=N/NS(=O)(=O)c3cc(C)ccc3C)c3ccccc3c2=O)cc1OC	20.6µM*	-3.1%	16.4µM*	9.1%
Cc1c(CCC(=O)NCCCn2ccnc2)c(=O)oc2c(C)c3occ(C(C)(C)C)c3cc12	?	?	20.6µM*	7.6%
COc1cc2nc(NC(=O)c3ccccc3)sc(=O)c2cc1OC	-26.7%	-2.1%	-27.7%	.
CCOC(=O)c1sc2nc(C)nc(SC(C)C(=O)NC3CC3)c2c1C (stereo not drawn)	-19.2%	-2.3%	-23.8%	-0.1%
Cc1cccc(NC(=O)C(Cc2ccccc2)n2cccc2)c1 (stereo not drawn)	?	0.9%	?	7.7%
CN(CC(=O)Nc1ccc(Cl)cc1)CC(=O)Nc1sc2c(c1C(N)=O)CCC2	20.6µM*	-8.7%	14.6µM*	.
O=C(Nc1ccc(S(=O)(=O)N(Cc2ccccc2)c2ccccc2)cc1)c1ccc([N+](=O)[O-])cc1	2.91µM*	-1.4%	?	4.7%
COc1cc2sc3ccc(C#CC4(O)CCCCC4)cc3c(=O)c2cc1OC	?	3.6%	16.4µM*	.
COc1cccc(CN(C(=O)Cc2c[nH]c3ccccc23)C(C(=O)NC2CCCCC2)c2ccc(C)o2)c1 (stereo not drawn)	16.4µM*	-1.8%	16.4µM*	4.1%
CN(C)c1ccc([C@@H]2[C@@H]([N+](=O)[O-])[C@H]3C=Cc4ccccc4N3[C@H]2C(=O)c2ccc(Cl)cc2)cc1	6.51µM*	-13.0%	7.31µM*	8.2%
CCOC(=O)N1CCN(c2ccncc2S(=O)(=O)N2CCCCC2)CC1	-24.1%	0.4%	-13.4%	2.8%
c1ccc(OCCSc2ncnc3nc[nH]c23)cc1	-13.3%	0.1%	-27.0%	.
CN(C)c1nc(NCc2ccccc2)nc(N/N=C/c2ccccc2F)n1	.	.	.	2.4%
